Test results reported in PubChem BioAssay AID1159580 (chemical genetic matrix, 2015).
“And” between values parts separate entries of the source, which are not always exact repeats. Identical values can stand only once. The whole screen tested about 5,500 compounds, of which about 2,000 (36%) were called active. Another 18% or so got no clear call; they are omitted. No stated cut-off is given here; in the data, active means normalized growth mostly below about 0.91 (no sharp cut-off); inconclusive means no clear call, values can overlap the other calls; inactive means mostly above about 0.92. This is one part of the list.

Assay: chemical genetic growth profiling, strain panel (AID 1159580);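 further: tested at 20 µM; growth read once vehicle control cultures reached saturation at 30 °C; 1 = growth at the plate median or of vehicle wells; lower values mean less growth of the strain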
Settings: S. cerevisiae deletion strains, growth OD

Measured: normalized growth

Oc1ccc(Cl)c2cccnc12
active: locus YAL021C, strain ccr4, hits give low values 0.0729 | locus YAL026C, strain drs2, hits give low values 0.0768 | locus YAL030W, strain snc1, hits give low values 0.0588 | locus YBL061C, strain skt5, hits give low values 0.0618 | locus YBR009C, strain hhf1, hits give low values 0.0586 | locus YBR021W, strain FUR4, hits give low values 0.11 | locus YBR023C, strain chs3, hits give low values 0.0665 | locus YBR171W, strain sec66, hits give low values 0.0765 | locus YBR229C, strain ROT2, hits give low values 0.0466 | locus YBR231C, strain swc5, hits give low values 0.0699 | locus YBR279W, strain paf1, hits give low values 0.0591 | locus YCL011C, strain gbp2, hits give low values 0.0563 | locus YCL016C, strain dcc1, hits give low values 0.119 | locus YCL029C, strain bik1, hits give low values 0.0654 | locus YCL069W, strain vba3, hits give low values 0.0931 | locus YCR088W, strain abp1, hits give low values 0.0863 | locus YDL005C, strain med2, hits give low values 0.14 | locus YDL035C, strain GPR1, hits give low values 0.0492 | locus YDL040C, strain nat1, hits give low values 0.169 | locus YDL074C, strain BRE1, hits give low values 0.0799 | locus YDL101C, strain DUN1, hits give low values 0.0585 | locus YDL185W, strain tfp1, hits give low values 0.0618 | locus YDL192W, strain arf1, hits give low values 0.0648 | locus YDR001C, strain nth1, hits give low values 0.113 | locus YDR069C, strain doa4, hits give low values 0.0629 | locus YDR101C, strain arx1, hits give low values 0.0618 | locus YDR137W, strain rgp1, hits give low values 0.102 | locus YDR159W, strain sac3, hits give low values 0.284 | locus YDR162C, strain NBP2, hits give low values 0.0481 | locus YDR195W, strain ref2 0.112 | locus YDR297W, strain sur2, hits give low values 0.0577 | locus YDR318W, strain mcm21, hits give low values 0.0654 | locus YDR334W, strain swr1, hits give low values 0.0718 | locus YDR335W, strain msn5, hits give low values 0.0632 | locus YDR388W, hits give low values 0.0579 | locus YDR392W, strain spt3, hits give low values 0.12 | locus YDR502C, strain sam2, hits give low values 0.0635 | locus YEL003W, strain gim4, hits give low values 0.0561 | locus YEL037C, strain rad23, hits give low values 0.0834 | locus YEL061C, strain CIN8 (second series), hits give low values 0.113 | locus YEL061C, strain CIN8, hits give low values 0.0497 | locus YER015W, strain faa2, hits give low values 0.0605 | locus YER016W, strain bim1, hits give low values 0.0613 | locus YER110C, hits give low values 0.0829 | locus YER111C, strain swi4, hits give low values 0.0714 | locus YER155C, strain BEM2 (second series), hits give low values 0.0997 | locus YER155C, strain BEM2, hits give low values 0.0681 | locus YER167W, strain BCK2, hits give low values 0.0524 | locus YFR010W, strain ubp6, hits give low values 0.0733 | locus YGL078C, strain dbp3, hits give low values 0.0711 | locus YGL086W, strain mad1, hits give low values 0.0668 | locus YGL167C, strain pmr1, hits give low values 0.0738 | locus YGL173C, strain kem1, hits give low values 0.0702 | locus YGL227W, strain vid30, hits give low values 0.128 | locus YGL240W, strain doc1, hits give low values 0.0706 | locus YGL248W, strain PDE1, hits give low values 0.0483 | locus YGL253W, strain hxk2, hits give low values 0.0835 | locus YGR078C, strain PAC10, hits give low values 0.0502 | locus YGR135W, strain pre9, hits give low values 0.066 | locus YGR252W, strain gcn5, hits give low values 0.174 | locus YHR013C, strain ard1, hits give low values 0.101 | locus YHR027C, strain rpn1, hits give low values 0.0624 | locus YHR030C, strain SLT2, hits give low values 0.0509 and 0.106 | locus YHR079C, strain IRE1 (second series), hits give low values 0.0587 | locus YHR079C, strain IRE1, hits give low values 0.127 | locus YHR094C, strain hxt1, hits give low values 0.0631 | locus YHR129C, strain ARP1, hits give low values 0.0599 | locus YHR142W, strain chs7, hits give low values 0.0877 | locus YHR200W, strain rpn10, hits give low values 0.0662 | locus YIL066C, strain RNR3, hits give low values 0.0495 | locus YIL073C, strain SPO22, hits give low values 0.111 | locus YIL125W, strain kgd1, hits give low values 0.0705 | locus YIR030C, strain dcg1, hits give low values 0.0597 | locus YJL092W, strain hpr5, hits give low values 0.0945 | locus YJL095W, strain BCK1 (second series), hits give low values 0.0605 | locus YJL095W, strain BCK1, hits give low values 0.0616 and 0.0998 | locus YJL115W, strain asf1, hits give low values 0.146 | locus YJL129C, strain trk1, hits give low values 0.0826 | locus YJL134W, strain LCB3, hits give low values 0.0525 | locus YJL154C, strain vps35, hits give low values 0.102 | locus YJL164C, strain tpk1, hits give low values 0.0587 | locus YJL166W, strain qcr8, hits give low values 0.059 | locus YJL168C, strain set2, hits give low values 0.0636 | locus YJL187C, strain SWE1 (second series), hits give low values 0.0476 | locus YJR043C, strain POL32, hits give low values 0.0636 | locus YJR066W, strain TOR1, hits give low values 0.0218 | locus YKL009W, strain mrt4, hits give low values 0.0954 | locus YKL068W, hits give low values 0.0759 | locus YKL085W, strain MDH1 (second series), hits give low values 0.0618 | locus YKL085W, strain MDH1, hits give low values 0.0618 | locus YKL160W, strain elf1, hits give low values 0.082 | locus YKR001C, strain vps1, hits give low values 0.0627 | locus YKR026C, strain gcn3, hits give low values 0.122 | locus YKR091W, strain srl3, hits give low values 0.135 | locus YLL001W, strain dnm1, hits give low values 0.0833 | locus YLL026W, hits give low values 0.0593 | locus YLL041C, strain sdh2, hits give low values 0.065 | locus YLR027C, strain aat2, hits give low values 0.0538 | locus YLR039C, strain RIC1, hits give low values 0.0942 | locus YLR058C, strain SHM2, hits give low values 0.0495 | locus YLR102C, strain apc9, hits give low values 0.0664 | locus YLR113W, strain HOG1, hits give low values 0.168 | locus YLR221C, strain rsa3, hits give low values 0.0599 | locus YLR258W, strain gsy2, hits give low values 0.0596 | locus YLR262C, strain YPT6 (second series), hits give low values 0.108 | locus YLR262C, strain YPT6, hits give low values 0.103 | locus YLR268W, strain sec22, hits give low values 0.0689 | locus YLR320W, strain mms22, hits give low values 0.0776 | locus YLR330W, strain CHS5, hits give low values 0.0512 | locus YLR342W, strain FKS1 (second series), hits give low values 0.0673 | locus YLR342W, strain FKS1, hits give low values 0.0668 | locus YLR357W, strain rsc2, hits give low values 0.203 | locus YLR370C, strain arc18, hits give low values 0.0765 | locus YLR371W, strain rom2, hits give low values 0.066 | locus YLR384C, strain iki3, hits give low values 0.0582 | locus YLR418C, strain cdc73, hits give low values 0.0923 | locus YML016C, strain PPZ1, hits give low values 0.0462 | locus YML032C, strain rad52, hits give low values 0.0754 | locus YML120C, strain ndi1, hits give low values 0.0565 | locus YML124C, strain tub3, hits give low values 0.0612 | locus YMR058W, strain fet3, hits give low values 0.0641 | locus YMR078C, strain ctf18, hits give low values 0.0785 | locus YMR125W, strain sto1, hits give low values 0.244 | locus YMR129W, hits give low values 0.0599 | locus YMR205C, strain PFK2, hits give low values 0.12 | locus YMR223W, strain ubp8, hits give low values 0.0681 | locus YMR231W, strain pep5, hits give low values 0.0661 | locus YMR263W, strain SAP30, hits give low values 0.0554 | locus YMR307W, strain GAS1, hits give low values 0.132 | locus YNL067W, strain RPL9B, hits give low values 0.049 | locus YNL071W, strain lat1, hits give low values 0.0622 | locus YNL183C, strain NPR1, hits give low values 0.0694 | locus YNL209W, strain ssb2, hits give low values 0.0567 | locus YNL233W, strain BNI4, hits give low values 0.0547 | locus YNL248C, strain rpa49, hits give low values 0.194 | locus YNL250W, strain rad50, hits give low values 0.0731 | locus YNL271C, strain bni1, hits give low values 0.0769 | locus YNL298W, strain CLA4, hits give low values 0.076 | locus YNL307C, strain MCK1, hits give low values 0.0703 | locus YNL322C, strain KRE1 (second series), hits give low values 0.0667 | locus YNL322C, strain KRE1, hits give low values 0.0462 | locus YNR049C, strain mso1, hits give low values 0.0954 | locus YNR052C, strain pop2, hits give low values 0.065 | locus YOL006C, strain TOP1, hits give low values 0.117 | locus YOL147C, strain pex11, hits give low values 0.0602 | locus YOR001W, strain rrp6, hits give low values 0.0711 | locus YOR061W, strain CKA2, hits give low values 0.0478 | locus YOR069W, strain VPS5, hits give low values 0.0472 | locus YOR070C, strain gyp1, hits give low values 0.0596 | locus YOR080W, strain dia2, hits give low values 0.0638 | locus YOR083W, strain WHI5, hits give low values 0.0897 | locus YOR106W, strain vam3, hits give low values 0.0664 | locus YOR136W, strain idh2, hits give low values 0.0784 | locus YOR144C, strain elg1, hits give low values 0.0595 | locus YOR184W, strain ser1, hits give low values 0.0724 | locus YOR231W, strain MKK1, hits give low values 0.115 | locus YOR265W, strain rbl2, hits give low values 0.0564 | locus YOR270C, strain vph1, hits give low values 0.131 | locus YOR290C, strain snf2, hits give low values 0.0717 | locus YOR316C, strain cot1, hits give low values 0.0637 | locus YPL051W, strain arl3, hits give low values 0.062 | locus YPL055C, strain LGE1, hits give low values 0.0714 | locus YPL078C, strain atp4, hits give low values 0.0623 | locus YPL106C, strain sse1, hits give low values 0.096 | locus YPL240C, strain hsp82, hits give low values 0.083 | locus YPL256C, strain CLN2, hits give low values 0.129 | locus YPR119W, strain clb2, hits give low values 0.0694 | locus YPR141C, strain kar3, hits give low values 0.0792 | locus YPR163C, strain tif3, hits give low values 0.0744 | locus YPR167C, strain met16, hits give low values 0.0645 | strain wtn01, hits give low values 0.0639
